These results are taken from publication PMC12136788.

To fix the notation:
T1: UNK ZnF1-6 (called full-length) (human, UniProt Q9C0B0 30-357)
T1 sequence: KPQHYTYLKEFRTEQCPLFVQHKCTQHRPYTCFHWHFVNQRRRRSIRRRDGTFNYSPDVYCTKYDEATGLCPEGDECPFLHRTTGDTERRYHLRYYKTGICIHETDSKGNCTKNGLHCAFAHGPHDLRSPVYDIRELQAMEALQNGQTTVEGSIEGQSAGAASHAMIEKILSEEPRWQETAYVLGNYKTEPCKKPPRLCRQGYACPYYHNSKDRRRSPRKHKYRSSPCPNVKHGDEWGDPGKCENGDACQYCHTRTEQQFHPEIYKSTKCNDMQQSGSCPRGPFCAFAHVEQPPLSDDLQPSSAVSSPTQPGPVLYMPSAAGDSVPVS

B1: chr3:185917260:185917361:-|3pUTR|ENSG00000136527|msi1|FALSE|unique (ssRNA)
RNA: GGGAGUUCUACAGUCCGACGAUCUGGCAAAAAGCAACAAUAAACAGUUUGAUUUUUACUUUUCUUUCUAACAUAUCAAUGCUUAGCAGAACUAUUCAGAUUGUCAGUAGUAAAUUUAAAGACAAAUGCCCGUUUUCCUCCAGUCAACAGAGGAUUGAGCAUCA
B2: chr8:17299120:17299221:-|3pUTR|ENSG00000003987|unk|total|mutant (ssRNA)
RNA: GGGAGUUCUACAGUCCGACGAUCUCCUCAUUAUUUAAAAAUGCUAAACCUUGUAUCUCACUUUUUCUCUAACACUGAUUUAACCGCUAACGAGGCCGAAGCAACAUUCAUUCUCCUGGUCUUACAUAUGAAUUUAAGUAUCAGCAACAGAGGAUUGAGCAUCA
B3: chr12:21491601:21491717:-|CDS|ENSG00000004700|unk|FALSE|unique (ssRNA)
RNA: GGGAGUUCUACAGUCCGACGAUCGCUGCCUCCCAUAGCUCUAACUGAGGAACUGGAUUCUAUAACCAGUGAGCUACAUGCAGUAGAAAUUCAAAUUCAAGAACUUACGGAAAGGCAACAAGAGCUUAUUCAGAAAAAAAAAGUCAACAGAGGAUUGAGCAUCA
B4: chr9:130903550:130903651:-|3pUTR|ENSG00000130720|msi1|total|mutant (ssRNA)
RNA: GGGAGUUCUACAGUCCGACGAUCAAAUACCCGGCAUUAUGGGGACAGAGAGCAGGGGGCAGACAGCACCCCUGGAGUCCUCCCCGCAGAUCGUGGGGAACGUCAGGUCUCUCUGAGGUCAGGUCUGAGGCCAGUAUCCUCCAGCAACAGAGGAUUGAGCAUCA
B5: chr1:113590523:113590624:+|CDS|ENSG00000081026|unk|FALSE|unique (ssRNA)
RNA: GGGAGUUCUACAGUCCGACGAUCUCAUCUGACUGGAUGAAGACUGUUCCAAGUUACAACCAAACAAAUAGCUCCAUGGACUUUAGAAAUUAUAUGAUGAGAGAUGAGACUCUGGAACCACUGCCCAAAAACUGGGAAAUGGCCCAACAGAGGAUUGAGCAUCA
B6: chr4:127885990:127886091:+|CDS|ENSG00000142731|msi1|FALSE|unique (ssRNA)
RNA: GGGAGUUCUACAGUCCGACGAUCAUUACUUAUCGGGAGACCACCCUUCGACACUGACACAGUCAAGAACACAUUAAAUAAAGUAGUAUUGGCAGAUUAUGAAAUGCCAUCUUUUUUGUCAAUAGAGGCCAAGGACCUUAUUCACAACAGAGGAUUGAGCAUCA
B7: chr8:23842656:23842757:-|3pUTR|ENSG00000159167|msi1|total|mutant (ssRNA)
RNA: GGGAGUUCUACAGUCCGACGAUCCCCCAAACUUAUGGACACUGCCUCCGCCUCUUGGAAAUCAGGCCGACCAUAUUCUAAGUCCGACUCUUCCCCUCCCUCCCACACUUCCCACCCCCAGGCAAGGCUGACUUCUCUGAAUCACAACAGAGGAUUGAGCAUCA
B8: ENSG00000070961:be:win_3851|3pUTR|ENSG00000070961|bound_else_gene|NA|bound_elsewhere_windowed (ssRNA)
RNA: GGGAGUUCUACAGUCCGACGAUCUUUUUGGGGGGUGGGAGAAAUGAACUGACAGAUAAACAGUAACUCAGCGUAAGUGACCUGUGGAUCAUCAGUAGUACCCAAGCAUGGUCCUGAACAGUGUAUUAGCAGAGCUUUAGUUUACAACAGAGGAUUGAGCAUCA
B9: chr19:34227675:34227687:+|3pUTR|ENSG00000257103|msi1_unk|FALSE|overlapping (ssRNA)
RNA: GGGAGUUCUACAGUCCGACGAUCUUAAAACAUGAGCAUUAAAUAUAUUUGGAAUAGCAGAAGGUUAAGUAAUUUCUUAUGUAUAGUUAAACUAAAGCAGUACUUCAGUGGGACUUAACAAGUAUUUUUUCAUCACUGAAAGGUCAACAGAGGAUUGAGCAUCA
B10: chr19:51415897:51416167:-|CDS|ENSG00000142512|control|control|control (ssRNA)
RNA: GGGAGUUCUACAGUCCGACGAUCGCCACACUGAGCUGGGUCCUGCAGAACAGAGUCCUCUCCUCGUCCCAUCCCUGGGGCCCUAGACCCCUGGGGCUGGAGCUGCCCGGGGUGAAGGCUGGGGAUUCAGGGCGCUACACCUGCCAACAGAGGAUUGAGCAUCA
B11: chr1:180199467:180199568:+|3pUTR|ENSG00000116260|msi1|FALSE|unique (ssRNA)
RNA: GGGAGUUCUACAGUCCGACGAUCCACAGGAACAAUUUCCUCAAGGAGACAGUGGCAUGGAGCUUUGAAAGACGAGUAGGUGUUAGCAAGGAAAUAAGGAGGAACGGGGGUUACGGGCAGAGGAGAAAGCACAUGCCAAGUCAGCAACAGAGGAUUGAGCAUCA
B12: chr15:55376998:55377117:-|CDS|ENSG00000260916|unk|total|mutant (ssRNA)
RNA: GGGAGUUCUACAGUCCGACGAUCUAUCUAUAUUGGAACUGCCAGUGAUGAUUCUGAUAUUGUUACCCUUGAGCCACCUAAGUCCGAAGAAAUUGGAAAUCAAGAAGUUGUCAUUGUUGAAGAAGCACAGAGUUCAGAAGACUUCAACAGAGGAUUGAGCAUCA
B13: chr15:63774837:63774950:-|CDS|ENSG00000103657|unk|FALSE|unique (ssRNA)
RNA: GGGAGUUCUACAGUCCGACGAUCGUAACAACAUUUCUUAAAGGAGUCACUAUUCCUAAUUCUGGGGCAGACACUUUAGGUCGUAGAUUAGCUUCUGAGUUGCUGCUUGGUUUGGCAGCUCAACGAGGCUCAUUGCGAUAUCUUCAACAGAGGAUUGAGCAUCA
B14: chr12:68660398:68660499:+|3pUTR|ENSG00000127314|msi1|total|mutant (ssRNA)
RNA: GGGAGUUCUACAGUCCGACGAUCUUGAGGUGGCCAAAUGUAAACUAAAAGCCUUAAUUAAAGUGGUGCAAUUUUGUAUAACUCCGCAUCAGCCGUUCAAUAAAUUUGGAUUGCCAUGCAAGGGCUUGCAUUAUAAUUACUUGCCAACAGAGGAUUGAGCAUCA
B15: chr5:103029089:103029184:+|3pUTR|ENSG00000145730|msi1_unk|FALSE|overlapping (ssRNA)
RNA: GGGAGUUCUACAGUCCGACGAUCAACCAAGCUUUGAUUUAGAUUGAGUAAGAUUUACCCAGAAUGUCAGAUUCCUUUCCCUUUAGCACGUUUAAAGUUCUGUGUAUUUAAUUGUAAACUGUACUAGUCUGUGUGGGACUGUACCAACAGAGGAUUGAGCAUCA
B16: chr2:32415436:32415554:+|CDS|ENSG00000115760|unk|FALSE|unique (ssRNA)
RNA: GGGAGUUCUACAGUCCGACGAUCUGGGACUUUGGUUCAGUGCUUGAGGCUGCCAAAGUUUGCAGAGGAGGAGAAUCUUUGUAUAGACUCAAUAACUCCUUGUGCUGACGGAAUUCAUUUGUUGGUAGGACUGCGGACAUGCCCCAACAGAGGAUUGAGCAUCA
B17: chr1:43978039:43978149:+|3pUTR|ENSG00000117410|unk|total|mutant (ssRNA)
RNA: GGGAGUUCUACAGUCCGACGAUCGGCCGUGCCUCACUUUUAUUUAUUGCUGGUUUUCCUGGGACAGCUGGAGCUGUGUCCCUCCGCCUUUCAGAGGCUUGGUGUUCAGGGCCCUCCCUGCACUCCCCUCUUGCUGCGUGUUGACAACAGAGGAUUGAGCAUCA
B18: ENSG00000107863:be:win_5401|CDS|ENSG00000107863|bound_else_gene|NA|bound_elsewhere_windowed (ssRNA)
RNA: GGGAGUUCUACAGUCCGACGAUCAGACAUACACUAGGAGGGCACAGAGAUGCUACCGAAAUCAGCGUUUUGAAUUUUUGGAAAGUGCAUGAGCAGAGCGGGGAGAGAGAAUCUGAACUUUCAGCUGUAAACCGGUUAAAACCACAACAGAGGAUUGAGCAUCA
B19: ENSG00000156976:stop:overlap|stop_codon|ENSG00000156976|stop_codon|NA|stop_codon (ssRNA)
RNA: GGGAGUUCUACAGUCCGACGAUCCUUUGGUUAUAAAUUAUGAUCUACCUACCAAUCGUGAAAACUAUAUUCACAGGAGUCGAUAGCAGCAGUUGGUGACGAGAUGGCACUCAGAAACGGCGUUGACGUAAUUUAGGACGUGGACAACAGAGGAUUGAGCAUCA
B20: chr2:159967538:159967678:-|CDS|ENSG00000153246|control|control|control (ssRNA)
RNA: GGGAGUUCUACAGUCCGACGAUCUAGUGAAGAGUGUUCAGUUUCUAUGCCUAGUAUCUGUAAGCGAAAAAAGGUUUGGCUCAUAGAGAAAAAGAAAGAUACACCAAAACAACAUGGAACGUGUCCCAAAGGAUGGCUAUAUUUCAACAGAGGAUUGAGCAUCA
B21: ENSG00000187498:stop:overlap|stop_codon|ENSG00000187498|stop_codon|NA|stop_codon (ssRNA)
RNA: GGGAGUUCUACAGUCCGACGAUCAGGUGAACCGGGACCUCCUGGAUUGCCAGGCUCCGUGGGGUCUCCAGGAGUUCCAGGAAUAGGCCCCCCUGGAGCUAGGGGUCCCCCUGGAGGACAGGGACCACCGGGGUUGUCAGGCCCCAACAGAGGAUUGAGCAUCA
B22: chr10:71816642:71816777:-|3pUTR|ENSG00000197746|msi1_unk|total|mutant (ssRNA)
RNA: GGGAGUUCUACAGUCCGACGAUCUUGUUUGGGGUUCUGUGGGUUUGGGUGGGAAGAGGGCCAUCUGCCUGAAUGUAACCUGCCCGCUCUCCGAAGGCCCUGCGGGCCUGGCUUGUGUGAGCGUGUGGACAGUGGUGGCCGCGCCAACAGAGGAUUGAGCAUCA

Over roughly 5,800 sequences, “enrichment r” has its median near 0.68; the highest 2% begin near 11. A selection follows.

The experiment has as its target T1, UNK ZnF1-6 (called full-length). The experiment in a line: nsRBNS (natural sequence RNA bind-n-seq); RBNS binding buffer (assumed for nsRBNS): 25 mM Tris pH 7.5, 150 mM KCl, 3 mM MgCl2, 0.01% Triton X-100, 500 ug/ml BSA, 20 U/ml SUPERase-In, 4 C; UNK is unkempt and MSI1 is Musashi-1; names of the RNAs are library labels; protein concentration not given here; high values mean tight binding.
B1 gave a binding signal of 0.751 enrichment R.

Molecule B2 came in with a binding signal of 0.98 enrichment R.

With B3, the binding signal stood at 0.594 enrichment R.

In the case of B4, the binding signal was 0.72 enrichment R.

As to B5, the binding signal came out at 1.15 enrichment R.

As for B6, the binding signal is 1.26 enrichment R.

For B7, the binding signal came to 1.07 enrichment R.

With B8, the binding signal came to 1.18 enrichment R.

Molecule B9 returned a binding signal of 1.37 enrichment R.

Molecule B10 showed a binding signal of 0.641 enrichment R.

In turn, B11 yielded a binding signal of 1.51 enrichment R.

Take B12: the binding signal was found to be 0.258 enrichment R.

B13: the binding signal turned out to be 0.542 enrichment R.

B14: the binding signal was found to be 0.352 enrichment R.

Turning to B15, the binding signal came to 1.16 enrichment R.

For the molecule B16, the binding signal came out at 0.624 enrichment R.

B17 displayed a binding signal of 0.779 enrichment R.

Molecule B18 had a binding signal of 0.693 enrichment R.

In the case of B19, the binding signal was 0.52 enrichment R.

The molecule B20 came in with a binding signal of 0.378 enrichment R.

With B21, the binding signal worked out at 0.745 enrichment R.

The molecule B22 returned a binding signal of 0.901 enrichment R.
